Only some compounds are listed: those with a hit (about 2.7% of all), similar ones and a draw of the others.
CFTR F508del cor: CFTR F508del correction in bronchial cells; CFBE cells, YFP halide quenching; stimulated with forskolin plus potentiator P3; % fluorescence drop versus neutral controls; activity (quench increase), % at 7.58 µM; actives 0.36% (n = 350,000); AID 720511;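 active = mean added fluorescence quench of at least 8% versus neutral control, with both replicates also reaching 8%; inconclusive = only one of the mean or replicate conditions met; inactive = mean below 8% and not both replicates reaching 8%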;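 also: cells transiently co-express mutant CFTR-F508del with the halide-sensitive YFP; corrector assay measuring rescue of mutant channel to the surface after 24 h compound exposure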
Env fusion inh: inhibitors of HIV Env-mediated cell fusion. HeLa-JRFL Env/CEM21 cell fusion, luciferase. inhibition, % at 12.3 µM. actives 1.1% (n = 360,000);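 active = mean replicate inhibition score of at least 50 and every replicate individually at or above 50; inconclusive = only one of the two criteria met; inactive = mean below 50 and not all replicates reaching 50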;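 also: 0% = plate neutral controls and 100% = maraviroc near 300 nM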
INS-1E GSIS act: primary screen for activators of insulin secretion dependent on glucose, INS-1E cells, GLuc reporter luminescence. actives 0.61% (n = 370,000). INS-1E GLuc reporter insulin secretion, 2-3 h. activation, % at 16.6 µM;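 active = lowest replicate activation of at least 40%, so every replicate reaches that level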;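 also: 0% = median of neutral control wells and 100% = median of IBMX positive control wells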
Wnt bcat act: Wnt/beta-catenin pathway activation | Wnt/beta-catenin reporter cell assay, activator, plate reader | AID 743398 | actives 1.2% (n = 300,000) | activation, % at 9.35 µM; in the data active = activation above about 30%, passing the limit was not always enough; inconclusive = no clear call, values can overlap the other calls;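 also: 0% = neutral control wells and 100% = positive control wells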
MITF act: activators of MITF-driven TRPM1 promoter activity in SK-MEL-5 cells; SK-MEL-5 TRPM1-promoter luciferase, 24 h; % of positive control, neutral wells = 0; activation, % at 12.5 µM; actives 0.75% (n = 300,000);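 active = mean activation of at least 80% with every replicate also reaching 80%; inconclusive = mean reaches 80% but some replicate falls short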;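 also: 0% = neutral control wells and 100% = parthenolide positive control wells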
The depositor's hits bear a star; ? = inconclusive; · = not tested or not shown; [ ] = dose if it differs, or a comment.

SMILES	CFTR F508del cor	Env fusion inh	INS-1E GSIS act	Wnt bcat act	MITF act
COc1ccc2oc(=Nc3ccccc3)c(-c3nc4ccccc4[nH]3)cc2c1	·	·	82.2	43.9*	12.5
Oc1ccc(-c2nccc(-c3ccc(F)cc3)n2)cc1	0.1	-129.5	11.3	16.7	92.2*
CC[C@@H](CC1CCCCC1)C(=O)N(Cc1ccccc1)c1ccccc1	-1.7	59.9*	15.3	-3.8	-2.0
CCOc1ccc(CCNC(=O)COC(=O)c2ccco2)cc1OCC	·	·	·	·	-1.4
CCOc1ccc(CCN2C(=S)N([C@@H](Cc3ccc(O)cc3)CN3CCCC3CN3C(=S)NC[C@@H]3Cc3ccc(O)cc3)C[C@@H]2CC(C)C)cc1 (stereo partly drawn)	3.1	-91.3	·	-24.3	-28.5
COc1ccc([C@@H]2[C@@H]3C(=O)N(C(C)(C)C)C(=O)[C@@H]3[C@]3(Cc4ccccc4)C(=O)N(c4cccc(C)c4)C(=O)N23)cc1	1.7	18.9	-4.2	2.8	-11.8
CCC(C)(C)n1nnnc1C(c1ccc2ncccc2c1)N1CCCCCC1 (stereo not drawn)	·	29.4*	·	-4.2	-0.3
COC(=O)C[C@H]1CC[C@H](NS(=O)(=O)c2ccccc2F)[C@H](CO)O1	1.1	11.8[16.7 µM]	5.7	·	·
Cc1cc(C(=O)Nc2ccc3ccccc3c2)c(C)o1	0.1	-243.2	-4.5	34.1*	69.6
Cc1ccc2oc(C(=O)N3CCCCCC3)c(C)c2c1	0.1	·	4.9	29.0	123.7*
C[C@H]1CN([C@@H](C)CO)C(=O)c2ccccc2-c2ccccc2CO[C@@H]1CN(C)C(=O)CCC(F)(F)F	-1.7	56.8*[16.7 µM]	3.4	·	·
O=C(Nc1ccc(F)cc1)N[C@H]1CC[C@@H](CCn2cc(C3(O)CCCC3)nn2)O[C@@H]1CO	0.2	-0.2[16.7 µM]	-1.1	·	·
COc1ccc(-c2ccc(NC(=O)c3ccc(Br)o3)cc2)nn1	1.6	-66.6	9.3	30.9*	97.6*
O=C(C[C@@H]1CC[C@H]2[C@@H](COC[C@H](O)CN2C(=O)c2ccccc2F)O1)N1CCN(c2ccccc2)CC1	1.0	·	12.3	·	·
COc1ccc([C@@H]2[C@@H]3C(=O)N(C(C)(C)C)C(=O)[C@@H]3[C@]3(Cc4ccc(Cl)cc4)C(=O)N(c4cccc(Br)c4)C(=O)N23)cc1	2.0	78.5*	-10.1	-0.3	5.7
COc1ccc(-c2ccc([C@H]3[C@@H](C#N)N(C(=O)NC4CCCC4)[C@@H]3CO)cc2)cc1	2.5	-6.9[16.7 µM]	-5.5	·	·
CC1CCN(CCCNC(=O)c2ccc3c(Cl)c4c(nc3c2)CCCC4)CC1	-6.1	57.1*	-20.5	-6.2	-18.4
CC(C)COC(=O)N(C)C[C@H]1OCc2ccccc2-c2c(n(C)c3ccccc23)C(=O)N([C@H](C)CO)C[C@H]1C	·	·	11.7	·	·
CCOC(=O)/C(C#N)=C/c1ccc(OC)c(OC)c1	·	-49.4	·	-5.2	8.1
COc1ccc2c3c([nH]c2c1)[C@@H](CO)N(C(C)=O)CC31CCN(C(=O)CN2CCOCC2)CC1	1.6	·	5.0	·	·
O=C(O)/C=C/C(=O)Nc1ccccc1C(=O)OCC(=O)c1ccc2c(c1)OCCO2	-0.5	-8.4	3.9	31.5*	14.9
Cc1ccsc1/C=N/Nc1cccc(C(=O)O)c1	-2.2	67.6*	25.1	-4.7	-94.8
O=C(Cc1ccccn1)NCC[C@H]1CC[C@H](NC(=O)Nc2ccc(Cl)cc2)[C@@H](CO)O1	3.3	·	6.3	·	·
COc1ccc(NC(=O)N[C@@H]2CC[C@H](CCNC(=O)c3ccccc3F)O[C@H]2CO)cc1	-1.0	11.2[16.7 µM]	7.4	·	·
CCCC#Cc1ccc2c(c1)O[C@H](CN(C)S(=O)(=O)c1cccc(F)c1)[C@H](C)CN([C@H](C)CO)S2(=O)=O	-1.6	43.1[16.7 µM]	-11.2	·	·
SMILES	CFTR F508del cor	Env fusion inh	INS-1E GSIS act	Wnt bcat act	MITF act
O=C1C=CC(O)(c2cc(=O)c3c(O)cc(O)cc3o2)C=C1	16.6*	-255.3	14.6	-24.1	-80.1
O=C1[C@H](Cc2ccccc2)NCCCC[C@@H](c2ccc(Cl)cc2)N1Cc1ccc(Cl)cc1	-1.0	-19.2	16.4	-4.2	5.4
C[C@@H]1CN([C@H](C)CO)C(=O)c2ccccc2-c2ccccc2CO[C@@H]1CN(C)C(=O)Nc1ccc2c(c1)OCO2	0.9	7.3[16.7 µM]	14.6	·	·
COc1ccc(C(=O)Nc2nnc(-c3ccco3)s2)cc1	·	·	51.8*	·	-33.0
COc1cc2c(cc1OC)-c1cc(NCc3ccccn3)nc(=O)n1CC2	·	·	62.6*	-0.3	·
CCOc1ccc(NC2c3ccccc3C(=O)N2Cc2ccco2)cc1 (stereo not drawn)	1.0	73.6*	·	-0.7	·
COc1ccc(CCNC(=O)/C=C/c2ccco2)cc1OC	0.2	-6.0	-3.6	0.9	·
CN(C)CCn1c2ccccc2c2nc3ccc([N+](=O)[O-])cc3cc21	13.5*	36.9	-6.4	25.8	·
CC(=O)c1c(C)nc(Nc2nc3ccccc3s2)nc1C	0.6	-58.3	-6.2	38.1*	·
